About 14,000 (4.5%) of roughly 310,000 compounds showed an effect of 50% or more. Effects have a minus sign here. This excerpt belongs to a sample that is enriched for strong results.
The compounds below were run against human ether-à-go-go-related gene (hERG) potassium channel (human, UniProt Q12809) (assay: primary screen, population patch clamp on CHO cells stably expressing hERG; higher = less effect of the substance).
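Also: peak tail current of the secondary pulse compared with the same well before compound.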

Sequence of human ether-à-go-go-related gene (hERG) potassium channel (Q12809 whole entry, looked up): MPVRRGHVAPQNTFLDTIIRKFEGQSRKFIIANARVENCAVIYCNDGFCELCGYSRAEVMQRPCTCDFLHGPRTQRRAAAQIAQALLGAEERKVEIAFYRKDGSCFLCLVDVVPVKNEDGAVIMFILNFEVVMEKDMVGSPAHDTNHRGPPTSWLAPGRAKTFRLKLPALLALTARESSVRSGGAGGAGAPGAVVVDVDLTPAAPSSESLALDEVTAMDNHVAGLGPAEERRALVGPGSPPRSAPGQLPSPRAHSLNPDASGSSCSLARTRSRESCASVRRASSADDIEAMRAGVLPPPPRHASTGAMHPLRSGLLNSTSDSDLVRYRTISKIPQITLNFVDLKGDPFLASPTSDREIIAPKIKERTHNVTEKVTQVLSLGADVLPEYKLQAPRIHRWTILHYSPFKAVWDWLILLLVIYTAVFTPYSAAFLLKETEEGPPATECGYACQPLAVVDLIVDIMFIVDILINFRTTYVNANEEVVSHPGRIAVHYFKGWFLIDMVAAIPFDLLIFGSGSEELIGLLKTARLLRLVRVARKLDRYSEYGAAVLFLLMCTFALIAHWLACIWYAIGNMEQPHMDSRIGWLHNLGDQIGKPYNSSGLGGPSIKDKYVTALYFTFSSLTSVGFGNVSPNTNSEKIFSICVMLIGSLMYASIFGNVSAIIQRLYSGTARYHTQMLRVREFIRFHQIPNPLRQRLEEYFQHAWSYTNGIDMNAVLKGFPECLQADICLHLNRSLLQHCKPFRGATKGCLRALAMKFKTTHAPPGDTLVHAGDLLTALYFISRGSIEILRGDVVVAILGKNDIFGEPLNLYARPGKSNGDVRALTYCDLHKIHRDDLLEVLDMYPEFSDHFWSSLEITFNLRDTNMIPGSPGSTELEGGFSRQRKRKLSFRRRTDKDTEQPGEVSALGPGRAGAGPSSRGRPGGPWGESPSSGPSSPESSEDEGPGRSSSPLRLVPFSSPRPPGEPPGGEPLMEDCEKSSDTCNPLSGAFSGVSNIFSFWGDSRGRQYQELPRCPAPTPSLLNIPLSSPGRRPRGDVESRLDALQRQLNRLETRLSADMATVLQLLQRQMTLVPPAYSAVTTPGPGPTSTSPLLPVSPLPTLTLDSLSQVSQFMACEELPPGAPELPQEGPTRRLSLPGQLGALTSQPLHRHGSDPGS

First: Oc1ccccc1N1CCN(c2ncccn2)CC1
Second: Cc1ccsc1C(=O)C1CCCN(Cc2cccn2-c2ccccn2)C1 (centres unmarked)
The “hERG current change (%, negative = inhibition) at 10uM” value of the first is higher: 10.4% for the first, -75.8% for the second.

Compared with `Cc1ccc(S(=O)(=O)NNC(=O)c2sccc2-n2cccc2)cc1`, `O=C(CC1(O)C(=O)Nc2ccccc21)c1ccc(-n2cccc2)cc1` (centres unmarked) is higher in “hERG current change (%, negative = inhibition) at 10uM” value: -21.7% for the first, 2.85% for the second.

Compared with `CC(C)c1cccc(C(C)C)c1NC(=S)Nc1cccc(Cl)c1`, `CC(C)c1ccc(NC(=O)CNCC(c2ccccc2)N(C)C)cc1` (centres unmarked) is lower in “hERG current change (%, negative = inhibition) at 10uM” value: 5.01% for the first, -27.6% for the second.

Compared with `COc1ccc(CC(=O)NNC(=O)c2ccncc2)cc1`, `COc1ccc(NC(=O)C(=O)NCC(c2ccco2)N2CCc3ccccc3C2)cc1` (centres unmarked) is lower in “hERG current change (%, negative = inhibition) at 10uM” value: 29.1% for the first, -23.5% for the second.

Going from `CCOc1ccc(CNS(=O)(=O)c2c(C)nc3sccn3c2=O)cc1OC` to `CCOc1ccc(CNS(=O)(=O)c2c(C)nc3scc(C)n3c2=O)cc1OC`, the “hERG current change (%, negative = inhibition) at 10uM” value rises from -66.1% to 8.99%.

Going from `COc1cccc(CNS(=O)(=O)c2c(C)nc3sccn3c2=O)c1` to `COc1ccc(Nc2c(-c3ccc(C)cc3)nc3cnccn23)cc1`, the “hERG current change (%, negative = inhibition) at 10uM” value falls from -13.6% to -24.5%.

Compared with `O=C(NCCNC(=O)c1ccccn1)c1ccccc1`, `O=C(CN1C(=O)NC(Cc2ccccc2)C1=O)Nc1ccccc1` (centres unmarked) is lower in “hERG current change (%, negative = inhibition) at 10uM” value: 11.7% for the first, 6.7% for the second.

First: C=CCc1ccc(OCCn2nnc3ccccc32)c(OC)c1
Second: COc1ccc(NC(=O)C(=O)NCC(c2ccco2)N2CCc3ccccc3C2)cc1OC (centres unmarked)
The “hERG current change (%, negative = inhibition) at 10uM” value of the first is higher: -12.8% for the first, -69.4% for the second.

Compared with `Cc1ccc2c(c1)C1CN(C)CCC1N2C(=S)Nc1ccc(Cl)cc1Cl` (centres unmarked), `Cc1ccc2c(c1)C1CN(C)CCC1N2C(=S)NC(=O)c1ccc(Cl)cc1Cl` (centres unmarked) is lower in “hERG current change (%, negative = inhibition) at 10uM” value: -34.2% for the first, -71% for the second.

Compared with `COc1ccc(-c2nn(-c3ccccc3)cc2C(=O)N2c3ccc(C)cc3C3CN(C)CCC32)cc1` (centres unmarked), `Cc1ccc2c(c1)C1CN(C)CCC1N2C(=O)c1cn(-c2ccccc2)nc1-c1ccccc1` (centres unmarked) is lower in “hERG current change (%, negative = inhibition) at 10uM” value: -31.7% for the first, -65.6% for the second.

First: Cc1ccc2c(c1)C1CN(C)CCC1N2C(=O)c1ccco1 (centres unmarked)
Second: Cc1ccc2c(c1)C1CN(C)CCC1N2C(=O)c1ccc(Br)o1 (centres unmarked)
The “hERG current change (%, negative = inhibition) at 10uM” value of the first is higher: -7.26% for the first, -38% for the second.

First: Cc1ccc2c(c1)C1CN(C)CCC1N2C(=O)c1cccs1 (centres unmarked)
Second: Cc1ccc2c(c1)C1CN(C)CCC1N2C(=S)Nc1cccnc1 (centres unmarked)
The “hERG current change (%, negative = inhibition) at 10uM” value of the first is lower: -22% for the first, -14% for the second.

Compared with `Cc1ccc2c(c1)C1CN(C)CCC1N2C(=S)NC(=O)c1ccc(Br)cc1` (centres unmarked), `Cc1ccc2c(c1)C1CN(C)CCC1N2C(=S)Nc1ccc(OC(F)F)cc1` (centres unmarked) is higher in “hERG current change (%, negative = inhibition) at 10uM” value: -67.1% for the first, -55.1% for the second.

Going from `Cc1ccc(C(=O)N(C)c2ccc(OCC(=O)N3c4ccc(C)cc4C4CN(C)CCC43)cc2)cc1.Cl` (centres unmarked) to `CCOc1cccc2c1OC1(C)CC2NC(=O)N1c1cccc(C(=O)N2CCN(c3ccccn3)CC2)c1` (centres unmarked), the “hERG current change (%, negative = inhibition) at 10uM” value rises from -25.5% to -1.89%.

First: CC1Cc2ccccc2N1C(=S)NC(=O)c1ccc(Cl)cc1Cl (centres unmarked)
Second: Cn1nc(-c2ccccc2)c(C(=O)Nc2ccc(Cl)cc2)c1Cl
The “hERG current change (%, negative = inhibition) at 10uM” value of the first is higher: 4.89% for the first, -12.7% for the second.

Compared with `C/C(=N\NC(=O)c1ccc2c(c1)OCO2)c1ccc(O)cc1`, `O=C(NCc1ccco1)c1ccc(Cl)c(S(=O)(=O)N2CCc3ccccc32)c1` is lower in “hERG current change (%, negative = inhibition) at 10uM” value: 13.1% for the first, -20.6% for the second.

Compared with `Cc1ccc(/C=N/NC(=O)c2ccco2)s1`, `CNC(=O)c1c(NC(=O)c2ccco2)sc(C)c1C` is higher in “hERG current change (%, negative = inhibition) at 10uM” value: -2.98% for the first, 1.42% for the second.

Going from `CCOc1cc(S(=O)(=O)NCCCN2CCOCC2)ccc1F` to `O=C(NCC(c1ccco1)N1CCOCC1)c1cccc([N+](=O)[O-])c1` (centres unmarked), the “hERG current change (%, negative = inhibition) at 10uM” value rises from 3.16% to 12.7%.

Compared with `Cc1cc(NC(=O)c2c(-c3c(Cl)cccc3Cl)noc2C)n(C)n1`, `CC(=O)Nc1ccc(NC(=O)C(C)OC(=O)c2c(C)nn(-c3ccccc3)c2Cl)cc1` (centres unmarked) is lower in “hERG current change (%, negative = inhibition) at 10uM” value: 16% for the first, -14.8% for the second.

Going from `O=C(CN1C(=O)NC(Cc2ccccc2)C1=O)Nc1ccc(OC(F)(F)F)cc1` (centres unmarked) to `O=C(CN1C(=O)NC(Cc2ccccc2)C1=O)Nc1ccc(OC(F)F)cc1` (centres unmarked), the “hERG current change (%, negative = inhibition) at 10uM” value falls from -13.9% to -66.9%.

First: N#Cc1ccc(NC(=O)CN2C(=O)NC(Cc3ccccc3)C2=O)cc1 (centres unmarked)
Second: O=C(CN1C(=O)NC(Cc2ccccc2)C1=O)Nc1ccc(F)cc1 (centres unmarked)
The “hERG current change (%, negative = inhibition) at 10uM” value of the first is lower: -57.7% for the first, -7.41% for the second.

Compared with `N#Cc1cccc(NC(=O)CN2C(=O)NC(Cc3ccccc3)C2=O)c1` (centres unmarked), `COc1cccc(NC(=O)C(=O)NCC(c2ccco2)N2CCc3ccccc3C2)c1` (centres unmarked) is lower in “hERG current change (%, negative = inhibition) at 10uM” value: 2.91% for the first, -9.29% for the second.

Going from `CCCCN1C(N)=NC[C@@H]1C(C)O` (some centres unmarked) to `Cc1ncc(CN2CCCC(C(=O)c3sccc3C)C2)s1` (centres unmarked), the “hERG current change (%, negative = inhibition) at 10uM” value rises from 15.9% to 24.7%.

Going from `COC(=O)c1c(C)[nH]c(C(=O)OC(C)C(=O)N(C)C2CCCCC2)c1C` (centres unmarked) to `Cc1nn(-c2ccc(F)cc2)c(Cl)c1C(=O)OC(C)C(=O)N(C)C1CCCCC1` (centres unmarked), the “hERG current change (%, negative = inhibition) at 10uM” value falls from -2.13% to -59%.

Compared with `Cc1ccsc1C(=O)C1CCCN(Cc2cnc(N(C)C)s2)C1` (centres unmarked), `Cc1ccsc1C(=O)C1CCCN(Cc2cccn2-c2ccc(Cl)cn2)C1` (centres unmarked) is lower in “hERG current change (%, negative = inhibition) at 10uM” value: -9.23% for the first, -77.6% for the second.

Going from `CC(C)(C)C(=O)NC1(C(F)(F)F)N=C2SCCN2C1=O` (centres unmarked) to `Cc1ccc(C)c(S(=O)(=O)NCC(c2ccco2)N2CCc3ccccc3C2)c1` (centres unmarked), the “hERG current change (%, negative = inhibition) at 10uM” value falls from -4.77% to -9.3%.

First: Cc1cc(Br)c(NC(=O)Cn2c([N+](=O)[O-])cnc2C)cc1C
Second: O=C(NCC(c1ccco1)N1CCc2ccccc2C1)c1cccc([N+](=O)[O-])c1 (centres unmarked)
The “hERG current change (%, negative = inhibition) at 10uM” value of the first is higher: 4.01% for the first, -67.2% for the second.

Compared with `COc1ccc(C)cc1S(=O)(=O)NCC(c1ccco1)N1CCc2ccccc2C1` (centres unmarked), `COc1ccc(F)cc1S(=O)(=O)NCC(c1ccco1)N1CCc2ccccc2C1` (centres unmarked) is higher in “hERG current change (%, negative = inhibition) at 10uM” value: -62.8% for the first, -30.4% for the second.

First: O=C(NCC(c1ccco1)N1CCCC1)c1ccc(Cl)c(S(=O)(=O)N2CCc3ccccc32)c1 (centres unmarked)
Second: O=C(NCC(c1ccco1)N1CCCCC1)c1cccc(S(=O)(=O)Nc2ccccc2Cl)c1 (centres unmarked)
The “hERG current change (%, negative = inhibition) at 10uM” value of the first is lower: -51% for the first, -2.33% for the second.

In the case of `O=C(NCC(c1ccco1)N1CCc2ccccc2C1)c1cccc(Br)c1` (centres unmarked), the “hERG current change (%, negative = inhibition) at 10uM” value is reported as -5.34%.
